Inconclusive results are not listed. Values without a mark were called inactive. Calls of active or inactive are those of the source. The call rests on the fitted dose curve; in most records, active means well fitted inhibition curve with a large enough effect; inconclusive means small, poorly fitted or top-dose-only effect; inactive means flat fitted curve, though single readings scatter. Starred links: 1 amine or outer side, 2 acyl side, 3 side chain; linkers in the order of their positions; H or OH if unused. Positions of bridges follow the written chain, without caps; N, C: chain ends. Non-standard residues stand in square brackets, D forms with d. Residues, ends and D or L forms follow the SMILES beside them. Chains are numbered I, II in the order given. *: point of attachment. Actinocin(9to1) = Cc1c2oc3c(C)ccc(C(=O)[*:1])c3nc-2c(C(=O)[*:2])c(N)c1=O; NMeV = CN[CH](C(=O)O)C(C)C; Nva = CCC[C@H](N)C(=O)O; Cbz = O=C(OCc1ccccc1)*; Sar = CNCC(=O)O
System: MKL-2
Test: qHTS assay to identify novel small-molecules to repurpose for Merkel cell carcinoma treatment (AID 1296009); further: nearly all actives have a fitted effect of over 60% in size
Conditions: MCC and control cell lines, CellTiter-Glo viability, 72 h; series mostly up to 46 µM; activity change, negative = cytotoxicity: at the top concentration
Summary of the method: (§1)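 Luminescence from CellTiter-Glo, read 10 min after addition at room temperature, reported viability following a 72 hr, 37 degree celsius treatment with NPC or MIPE compounds in titration; values normalized to plate controls.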
On the % scale 0 is the no-effect control and ±100 the full control effect; potency means the concentration at half of the fitted maximal effect.

| Compound | activity change, negative = cytotoxicity | Potency |
| --- | --- | --- |
| Cc1noc(-c2ccc(CSCCC(=O)O)cc2)c1NC(=O)OC(C)c1ccccc1Cl (stereo not drawn) | -27.8% |  |
| O=[N+]([O-])c1cn2c(n1)OC[C@@H](OCc1ccc(OC(F)(F)F)cc1)C2 | -0.759% |  |
| C[C@H](NC(=O)[C@@H](O)c1cc(F)cc(F)c1)C(=O)N[C@@H]1C(=O)N(C)c2ccccc2-c2ccccc21 | -5.27% |  |
| O=c1ccn([C@@H]2O[C@H](CO)[C@H](O)[C@@H]2F)c(=O)[nH]1 | -7.89% |  |
| OC[C@@H](O)[C@@H](O)[C@H](O)[C@@H](O)CO | 4.5% |  |
| CC(=O)N1CCN(c2ccc(OCc3nn(C)c(C)c3-c3cccc4c(CCCOc5cccc6ccccc56)c(C(=O)O)n(Cc5cccnc5)c34)cc2)CC1 |  | 0.296 µM (active) |
| CN[C@H](CC(C)C)C(=O)N[C@H]1C(=O)N[C@@H](CC(N)=O)C(=O)N[C@@H]2C(=O)N[C@H]3C(=O)N[C@H](C(=O)N[C@H](C(=O)O)c4cc(O)cc(O)c4-c4cc3ccc4O)[C@H](O)c3ccc(c(Cl)c3)Oc3cc2cc(c3O[C@@H]2O[C@H](CO)[C@@H](O)[C@H](O)[C@@H]2O[C@H]2C[C@](C)(N)[C@H](O)[C@H](C)O2)Oc2ccc(cc2Cl)[C@H]1O | 39.9% |  |
| CC(=O)OCC(=O)[C@@]12N=C(C)O[C@H]1C[C@H]1[C@@H]3CCC4=CC(=O)C=C[C@]4(C)[C@@H]3[C@@H](O)C[C@@]12C | 9.52% |  |
| CN1[C@H]2CC(OC(=O)[C@@H](CO)c3ccccc3)C[C@H]1[C@H]1O[C@H]12 (stereo partly drawn) | 25.1% [at 16.1 µM] |  |
| C=C1CCC2[C@](C)(CO)C(O)CC[C@]2(C)C1CC=C1C(=O)OCC1O (stereo partly drawn) | -1.22% [at 92.7 µM] |  |
| NC1=N[C@H]2[C@H](CS[C@H]2CCCCC(=O)O)N1 | 32% [at 16.1 µM] |  |
| N#CNC(=NCCCCCCOc1ccc(Cl)cc1)Nc1ccncc1 | -86.3% |  |
| CN[C@H]1[C@@H](O)[C@@H]2O[C@@H]3O[C@H](C)CC(=O)[C@]3(O)O[C@@H]2[C@@H](NC)[C@H]1O |  | 2.96 µM (active) |
| COc1ccc(C(C)=O)c(O)c1 | -6.77% |  |
| N#CC(=C(O)c1ccc(Cl)cc1Cl)c1nc2cc(Cl)ccc2c(=O)[nH]1 | 1.95% |  |
| C[C@H](NCc1ccc2c(c1)nc(NC(=O)c1ccc(-c3cn[nH]c3)s1)n2CCc1ccccc1)C(C)(C)C |  | 5.9 µM (active) |
| O=C(C=CC#Cc1cccc(NS(=O)(=O)c2ccccc2)c1)NO |  | 1.32 µM (active) |
| C[C@](Cc1c[nH]c2ccccc12)(NC(=O)OC1C2CC3CC(C2)CC1C3)C(=O)NC[C@H](NC(=O)CCC(=O)O)c1ccccc1 (stereo partly drawn) | 10.3% |  |
| CN(N=O)C(=O)N[C@H]1C(O)OC(CO)[C@@H](O)[C@H]1O (stereo partly drawn) | -10.5% |  |
| Cc1c2oc3c(C)ccc(C(=O)NC4C(=O)NC(C(C)C)C(=O)N5CCCC5C(=O)N(C)CC(=O)N(C)C(C(C)C)C(=O)OC4C)c3nc-2c(C(=O)NC2C(=O)NC(C(C)C)C(=O)N3CCCC3C(=O)N(C)CC(=O)N(C)C(C(C)C)C(=O)OC2C)c(N)c1=O (stereo not drawn) (I: TVP[Sar][NMeV] / II: TVP[Sar][NMeV]; ester I:1-I:C, II:1-II:C; linker I:N-II:N via Actinocin(9to1); configuration not given here) | -78.5% |  |
| CC(C)(C)[N+]([O-])=Cc1ccc(S(=O)(=O)O)cc1S(=O)(=O)O | 1.51% |  |
| Nc1cccc2c1C(=O)N(C1CCC(=O)NC1=O)C2=O (stereo not drawn) | -12.6% |  |
| CC(C)OC(=O)[C@H](C)N[P@](=O)(OC[C@H]1O[C@@H](n2ccc(=O)[nH]c2=O)[C@](C)(F)[C@H]1O)Oc1ccccc1 | -9.67% |  |
| NC[C@H]1O[C@H](O[C@H]2[C@@H](O)[C@@H](O[C@H]3O[C@H](CO)[C@@H](O)[C@H](N)[C@@H]3O)[C@H](N)C[C@@H]2N)[C@H](N)C[C@H]1O | -9.65% |  |

System: UISO
Test: as above
Conditions: MCC and control cell lines, CellTiter-Glo viability, 72 h; series mostly up to 46 µM; activity change, negative = cytotoxicity: at the top concentration
Summary of the method: as §1

| Compound | activity change, negative = cytotoxicity | Potency |
| --- | --- | --- |
| CON=C(C(=O)N[C@@H]1C(=O)N2C(C(=O)O)=C(Cn3ccc(=N)n3CCO)CS[C@H]12)c1csc(N)n1 | 5.46% |  |
| O=C(O)C=Cc1ccc(Cn2ccnc2)cc1 | -4.06% |  |
| NC(=O)c1ncn([C@@H]2O[C@H](CO)[C@@H](O)[C@@H]2O)c1O | 10.1% |  |
| OCCN1C[C@H](O)[C@@H](O)[C@H](O)[C@@H]1CO | 16.2% |  |
| c1ccc(CNc2nc(NCc3ccccc3)c3ccccc3n2)cc1 | -13.2% |  |
| CCC[C@@H](C=O)NC(=O)[C@H](CC(C)C)NC(=O)[C@H](CC(C)C)NC(=O)OCc1ccccc1 (Cbz-Leu-Leu-[Nva]-aldehyde) |  | 2.64 µM (active) |
| COC(=O)C1C2CC3c4[nH]c5cc(OC)ccc5c4CCN3CC2CC(OC(=O)c2cc(OC)c(OC)c(OC)c2)C1OC (stereo not drawn) | -8.86% |  |
| C=C[C@@H]1CN2CCC1C[C@H]2[C@H](O)c1ccnc2ccc(OC)cc12 (stereo partly drawn) | -3.69% |  |
| CC(=CC(=O)Nc1ccccc1C(=O)O)c1ccc2ccccc2c1 | -5.63% |  |
| C=C1C[C@@]2(O)O[C@@]3(C[C@H]2C(C)C)[C@H](C)CC[C@H]13 | 15.7% |  |
| O=C1c2cccc(O)c2C(=O)c2c(O)cc(CO)cc21 | -5.92% |  |
| CC(=O)O[C@H]1C[C@@H]2CC[C@H]3[C@H]4C[C@H]([N+]5(C)CCCCC5)[C@@H](OC(C)=O)[C@@]4(C)CC[C@@H]3[C@@]2(C)C[C@H]1N1CCCCC1 | -4.91% |  |
| CN(C)CC[C@H](c1ccc(Cl)cc1)c1ccccn1 | -8.56% |  |
| CCCCCCCN(CC)CCCC(O)c1ccc(NS(C)(=O)=O)cc1 (stereo not drawn) | -4.04% |  |
| C[C@H](NC(=O)Cc1cc(F)cc(F)c1)C(=O)N[C@H](C(=O)OC(C)(C)C)c1ccccc1 | -6.4% |  |
| Cc1noc(-c2ccc(CSCCC(=O)O)cc2)c1NC(=O)OC(C)c1ccccc1Cl (stereo not drawn) | -3.47% |  |
| O=[N+]([O-])c1cn2c(n1)OC[C@@H](OCc1ccc(OC(F)(F)F)cc1)C2 | -1.73% |  |
| C[C@H](NC(=O)[C@@H](O)c1cc(F)cc(F)c1)C(=O)N[C@@H]1C(=O)N(C)c2ccccc2-c2ccccc21 | -0.889% |  |
| O=c1ccn([C@@H]2O[C@H](CO)[C@H](O)[C@@H]2F)c(=O)[nH]1 | 5.23% |  |
| OC[C@@H](O)[C@@H](O)[C@H](O)[C@@H](O)CO | 3.22% |  |

| Compound | activity change, negative = cytotoxicity | Potency |
| --- | --- | --- |
| CC(=O)N1CCN(c2ccc(OCc3nn(C)c(C)c3-c3cccc4c(CCCOc5cccc6ccccc56)c(C(=O)O)n(Cc5cccnc5)c34)cc2)CC1 |  | 1.18 µM (active) |
| CN[C@H](CC(C)C)C(=O)N[C@H]1C(=O)N[C@@H](CC(N)=O)C(=O)N[C@@H]2C(=O)N[C@H]3C(=O)N[C@H](C(=O)N[C@H](C(=O)O)c4cc(O)cc(O)c4-c4cc3ccc4O)[C@H](O)c3ccc(c(Cl)c3)Oc3cc2cc(c3O[C@@H]2O[C@H](CO)[C@@H](O)[C@H](O)[C@@H]2O[C@H]2C[C@](C)(N)[C@H](O)[C@H](C)O2)Oc2ccc(cc2Cl)[C@H]1O | 11.1% |  |
| CC(=O)OCC(=O)[C@@]12N=C(C)O[C@H]1C[C@H]1[C@@H]3CCC4=CC(=O)C=C[C@]4(C)[C@@H]3[C@@H](O)C[C@@]12C | 43.2% |  |
| CN1[C@H]2CC(OC(=O)[C@@H](CO)c3ccccc3)C[C@H]1[C@H]1O[C@H]12 (stereo partly drawn) | 4.59% [at 16.1 µM] |  |
| C=C1CCC2[C@](C)(CO)C(O)CC[C@]2(C)C1CC=C1C(=O)OCC1O (stereo partly drawn) | 14.3% [at 92.7 µM] |  |
| NC1=N[C@H]2[C@H](CS[C@H]2CCCCC(=O)O)N1 | -1.74% [at 16.1 µM] |  |
| N#CNC(=NCCCCCCOc1ccc(Cl)cc1)Nc1ccncc1 |  | 0.0059 µM (active) |
| CN[C@H]1[C@@H](O)[C@@H]2O[C@@H]3O[C@H](C)CC(=O)[C@]3(O)O[C@@H]2[C@@H](NC)[C@H]1O |  | 3.72 µM (active) |
| COc1ccc(C(C)=O)c(O)c1 | 6.61% |  |
| N#CC(=C(O)c1ccc(Cl)cc1Cl)c1nc2cc(Cl)ccc2c(=O)[nH]1 | -3.51% |  |
| C[C@H](NCc1ccc2c(c1)nc(NC(=O)c1ccc(-c3cn[nH]c3)s1)n2CCc1ccccc1)C(C)(C)C |  | 6.62 µM (active) |
| O=C(C=CC#Cc1cccc(NS(=O)(=O)c2ccccc2)c1)NO |  | 16.6 µM (active) |
| C[C@](Cc1c[nH]c2ccccc12)(NC(=O)OC1C2CC3CC(C2)CC1C3)C(=O)NC[C@H](NC(=O)CCC(=O)O)c1ccccc1 (stereo partly drawn) | 11.2% |  |
| CN(N=O)C(=O)N[C@H]1C(O)OC(CO)[C@@H](O)[C@H]1O (stereo partly drawn) | 1.33% |  |
| Cc1c2oc3c(C)ccc(C(=O)NC4C(=O)NC(C(C)C)C(=O)N5CCCC5C(=O)N(C)CC(=O)N(C)C(C(C)C)C(=O)OC4C)c3nc-2c(C(=O)NC2C(=O)NC(C(C)C)C(=O)N3CCCC3C(=O)N(C)CC(=O)N(C)C(C(C)C)C(=O)OC2C)c(N)c1=O (stereo not drawn) (I: TVP[Sar][NMeV] / II: TVP[Sar][NMeV]; ester I:1-I:C, II:1-II:C; linker I:N-II:N via Actinocin(9to1); configuration not given here) | -104% |  |
| CC(C)(C)[N+]([O-])=Cc1ccc(S(=O)(=O)O)cc1S(=O)(=O)O | 14.4% |  |
| Nc1cccc2c1C(=O)N(C1CCC(=O)NC1=O)C2=O (stereo not drawn) | 1.08% |  |
| CC(C)OC(=O)[C@H](C)N[P@](=O)(OC[C@H]1O[C@@H](n2ccc(=O)[nH]c2=O)[C@](C)(F)[C@H]1O)Oc1ccccc1 | -24% |  |
| NC[C@H]1O[C@H](O[C@H]2[C@@H](O)[C@@H](O[C@H]3O[C@H](CO)[C@@H](O)[C@H](N)[C@@H]3O)[C@H](N)C[C@@H]2N)[C@H](N)C[C@H]1O | 5.6% |  |

Source: PubChem BioAssay (NCATS)
